The supplement of paper PMC3334620
In all, about 33,000 sequences were measured (“E-score (-0.5 to 0.5)”: median about -0.0014, highest 2% from about 0.25 on). Only a selection was taken, and the highest values are over-represented in it overall.

Target: T1, Cad1 (UniProt P24813)
T1 sequence: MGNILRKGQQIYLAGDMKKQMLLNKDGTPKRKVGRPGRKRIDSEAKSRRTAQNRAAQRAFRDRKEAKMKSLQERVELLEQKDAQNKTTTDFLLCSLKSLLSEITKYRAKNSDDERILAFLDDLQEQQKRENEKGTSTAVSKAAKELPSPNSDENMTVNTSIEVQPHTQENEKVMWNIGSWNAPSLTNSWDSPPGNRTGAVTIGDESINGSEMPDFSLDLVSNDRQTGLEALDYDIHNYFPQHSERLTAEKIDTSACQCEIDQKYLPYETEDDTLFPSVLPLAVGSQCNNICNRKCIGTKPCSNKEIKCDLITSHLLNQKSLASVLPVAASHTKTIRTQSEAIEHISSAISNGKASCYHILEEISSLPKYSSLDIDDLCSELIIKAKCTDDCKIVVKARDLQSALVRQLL
Test: PBM E-score (8-mer binding enrichment) (E-score (-0.5 to 0.5)); higher = stronger / more preferred TF binding
Details: protein concentration: 100 nM; construct: GST-full length
Experimental: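 Universal 'all 10-mer' protein binding microarrays (Agilent AMADID 015681) probed with GST-tagged S. cerevisiae TFs (full-length or DBD) made by in vitro transcription/translation (PURExpress), about 100-200 nM. Bound TF was detected with fluorescent anti-GST. Each ungapped 8-mer (which stands for itself and its reverse complement) is scored by the PBM enrichment score (E-score), a modified Wilcoxon-Mann-Whitney statistic from -0.5 to +0.5, computed with the Universal PBM Analysis Suite. Scale: above 0.35 generally sequence-specific binding.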

Sequence	PBM E-score
AATTAAGA	0.104
CAATATTA	0.187
GTCGGTGA	-0.13
TAAAATTA	0.297
GCGCGAAA	0.308
AGTACGCG	0.26
AGTAACAA	0.082
ATTACACA	0.284
CAACAAGA	-0.0155
AAATTTGT	0.277
ATTTCTCA	0.0134
GGCGGTAC	-0.0694
CTTTAGTA	0.174
AATCCGCG	0.13
ATATTTAA	0.272
ACTTATCT	0.0827
ACGGTGAC	-0.102
GGCTATTA	0.175
CCGACCTC	-0.0414
CTAACTAA	0.206
GTTACCAA	0.0957
GATAATCA	0.169
CGCAACAA	0.0963
GACCGTAA	-0.061
AAGTGGAA	-0.0197

Sequence	PBM E-score
ATTTAGTC	0.18
CGAAATCC	0.0502
AACGCGCA	0.189
CTCCTACC	-0.236
AATCGATG	0.271
TATTTTAA	0.107
GATAGTGA	0.157
TCATTCAA	0.13
CAGCGCTG	0.263
GATATTCA	0.0631
AATCAACA	0.275
ACACCAAG	-0.0199
GTAATCAC	0.229
AGTAGCCA	-0.282
GGTAAGCA	0.257
GGTCCGAA	0.143
AATCAGCC	0.0909
CGGACGAA	0.274
ACATTGGT	0.0584
CCGCTGTC	0.00182
CTCGCGAA	0.0936
GATTTTTA	-0.0272
GTTACGAA	0.17
GGCGCGCA	0.195
AATTCGGT	0.266

Sequence	PBM E-score
TAACTGAA	-0.0483
AAGCCTCG	-0.00547
ACTAAAAC	0.116
AATCCGAT	0.25
AATCATGG	0.048
ATAGTTCA	0.0339
CCAACTGG	0.025
GTACGCAA	0.0953
CTGTTAAC	0.258
GTTTAATA	0.189
TAGCGACA	0.0174
AGATTTCC	0.185
AGATTACT	0.184
ACAAACTC	0.052
GAGTGGGC	-0.294
CGCCAACA	0.157
CTGGCTAC	-0.259
CTTCTCGA	0.0254
ACCCAAGT	-0.0625
GCTATTAC	0.098
CGATTACA	0.197
CTGATTAC	0.334
ATTATAAT	0.227
GAACTCGA	0.0968
ACGGGCAA	-0.05

Sequence	PBM E-score
TGGCGCCA	0.198
CACACAGC	0.107
ACGCGGCC	-0.0773
TGAAAACA	0.131
ACATATAT	0.155
GATTAGAA	0.0793
CTGACAAA	0.444
AGCGATTC	-0.021
GTGCGCTA	0.0718
AAATCGGA	0.171
ACTGTAAG	0.167
ATTTGTAC	0.119
CCTTATCG	0.0678
ATTTGAAA	0.251
AGCCGTCG	0.219
TATCGCAA	0.22
GTCAGCAC	0.261
AAATATAA	0.247
AGCCGCAT	-0.0263
GCCTGAGA	-0.169
AAACCCAT	0.261
ACCTAATA	0.137
AATGTAAC	0.0359
CAGCGGCA	-0.0412
AATTTAAC	0.124

Sequence	PBM E-score
ATGGCCAC	-0.21
ACTAACAC	0.184
AAGGTCGT	0.0718
AGCGTAAA	0.0495
CGAAAACG	0.0757
GATAATTA	0.297
AAGCTCGC	0.224
ATAGTGTA	0.0723
CACAAATA	0.259
AGATAGAC	0.0347
ATATAATG	0.0839
CGCGCGCG	0.214
GCATCTAA	0.194
AGAAGAAT	-0.0672
GATTATAA	0.29
ACGAATAA	-0.0279
AGTGCGTC	-0.0502
TCGACAAA	0.195
AAAAAATA	0.0934
CGCCGGCG	0.301
ATTAATCG	0.234
ATGATATG	0.29
ATTACAGG	0.228
CATTACAA	0.277
GCACCTCA	0.0626

Sequence	PBM E-score
GCATCGAC	-0.0789
TATCTTCA	-0.0564
CTCAATGC	-0.134
AAAGATTA	0.152
ACAAACAC	0.262
CATCGCGC	0.051
CATATTGC	-0.116
ATTACACC	0.108
ATACGCAA	0.119
CCTGTGCC	-0.136
TGCGCGCA	0.301
AATTATCC	0.0534
ATTAGTGG	0.163
GGACATAA	0.102
GAACCTGC	-0.018
GGACGTCA	-0.159
GAATTAAA	-0.0332
AATAGCGC	0.269
GCAGCGGA	-0.0753
GGTGGCAA	-0.0998
CGACGTTC	-0.265
CTTACAAG	0.0333
CTTCCGCA	0.0248
CTTAGTCA	0.38
AAGATGTC	-0.188

Sequence	PBM E-score
CAATATAA	0.283
TAACCCGA	-0.00699
ACGAAACA	0.192
AGCTCCAG	-0.181
AATAATAT	0.208
ATGACTAC	-0.181
AGTCGCGC	0.212
AACGATAG	0.0593
ACGGAAAT	0.288
CTGAAGTC	-0.0337
CTGTCAGC	0.118
AAATAATC	0.198
ATCTTACC	0.0255
AATTATTA	0.249
CAGAGAGG	-0.329
ATTCGTTA	0.158
CGTGATGA	0.0624
GCGGAAGC	0.0712
ATAAATAC	0.252
ATACATAT	0.286
AAAAGTGT	-0.074
CGTAGTAC	-0.00804
AGGCAAAC	-0.106
ATTGCTAA	0.256
CCGATTGC	0.25

Sequence	PBM E-score
AATATTAA	0.281
CATTTCGC	-0.15
AAATATTG	0.249
CCGCATTA	0.172
AGCGCTGA	0.258
ACGCATTA	0.145
TCGAAACA	0.251
CTCTCCTA	-0.129
GTTGCTTA	0.261
GCGCACCA	0.134
GATGGGTA	0.0269
CGTTAGTA	0.289
AGTATTAG	0.299
GTTATAAA	0.184
CTTAGAGC	-0.0659
ATCGCGCG	0.282
CATAGCGG	-0.142
GAAATTCA	0.169
TATAAGAA	0.0437
AAGAAGTA	0.12
ACTAAGCG	0.3
ACCACGGA	-0.141
ATATCGCC	0.0776
GTATTACA	0.234
AGATCAAT	-0.021

Sequence	PBM E-score
TAGAGGCA	-0.166
CGCATGTC	0.0303
ATAAATTG	0.253
CTCAGCCC	-0.21
TTGCGCAA	0.258
CATTAAGC	0.0681
CACCACAC	0.151
CCTGATTA	0.31
ACTAAAAA	0.107
AGTATCGG	0.0469
ACTCGAGG	0.107
TATGTGGA	0.146
GAGCTTGC	-0.048
ATCGCGAT	0.237
AGATCCCT	-0.312
AAAATAAA	0.128
AGCGCTAC	-0.068
CGCTGACA	0.297
GCGGTAGA	-0.0737
GACCCGGC	-0.0968
GGGCCTCA	-0.0631
